According to PubChem BioAssay (NCI):
About 79,000 compounds went through this panel and 15% of them were active in at least one assay; those are over-represented in the sample as a whole. Activity calls are given as the source filed them. No stated cut-off is given here; in the data, active means growth inhibition above about 70%; inactive means the rest.

Tests used:
[1] = NCI Yeast Anticancer Drug Screen. Data for the rad52 strain (AID 147);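 further: 0% = growth of vehicle-treated control cultures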; conditions: S. cerevisiae rad52 mutant growth inhibition, hits give high values
Method in brief: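 Inhibition of yeast growth, referenced to vehicle controls, was the measured output for a strain with defective DNA damage repair.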

[2] = NCI Yeast Anticancer Drug Screen. Data for the wt1 strain (AID 149);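 further: 0% = growth of vehicle-treated wt1 cultures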; conditions: S. cerevisiae wt1 strain (SPY 50644) growth inhibition, hits give high values
Method in brief: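 wt1 yeast, compound-treated; % growth inhibition vs vehicle control.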

[3] = NCI Yeast Anticancer Drug Screen. Data for the rad50EPP+ strain (AID 151);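 further: 0% = growth of vehicle-treated control cultures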; conditions: S. cerevisiae rad50 mutant strain, hits give high values
Method in brief: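 Genetically defined yeast (rad50EPP+, DNA damage repair alteration) is grown with compound, and inhibition of growth is expressed relative to vehicle-treated controls.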

[4] = NCI Yeast Anticancer Drug Screen. Data for the mgt1 strain (AID 153); conditions: S. cerevisiae mgt1 mutant growth inhibition, hits give high values
Method in brief: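 In the mgt1 strain, test compounds were added and growth inhibition was determined relative to vehicle-treated controls.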

[5] = NCI Yeast Anticancer Drug Screen. Data for the rad50 strain (AID 155);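 further: 0% = growth of vehicle-only cultures of the same strain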; conditions: S. cerevisiae rad50 strain growth inhibition, hits give high values
Method in brief: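 Genetically altered yeast (DNA repair pathway); compound treatment; growth inhibition vs vehicle ctrl.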

[6] = NCI Yeast Anticancer Drug Screen. Data for the mec2-1 strain (AID 157); conditions: S. cerevisiae mec2-1 strain, hits give high values
Method in brief: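 Each compound was tested on mec2-1 yeast, a strain altered in DNA damage repair or cell cycle control. Growth inhibition is reported relative to vehicle.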

[7] = NCI Yeast Anticancer Drug Screen. Data for the rad14 strain (AID 159);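 further: 0% = growth of vehicle-treated control cultures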; conditions: S. cerevisiae rad14 strain growth inhibition, hits give high values
Method in brief: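 Test compounds were applied to a repair-deficient yeast strain. Its growth was then compared with that of cultures given vehicle alone, and inhibition was expressed relative to those controls.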

[8] = NCI Yeast Anticancer Drug Screen. Data for the sgs1 mgt1 strain (AID 161);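 further: 0% = growth of cultures given vehicle only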; conditions: S. cerevisiae sgs1 mgt1 strain, hits give high values
Method in brief: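 Inhibition of yeast growth, normalised to vehicle-treated controls, is reported for a strain bearing genetic alterations in DNA damage repair.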

[9] = NCI Yeast Anticancer Drug Screen. Data for the CLN2oe strain (AID 163);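 further: 0% = growth of vehicle-only control cultures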; conditions: S. cerevisiae CLN2oe strain, hits give high values
Method in brief: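 First, the altered yeast strain was treated with each compound; second, its growth was measured; finally, inhibition was derived by comparison with vehicle controls.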

[10] = NCI Yeast Anticancer Drug Screen. Data for the cln2 rad14 strain (AID 165);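 further: 0% = growth equal to vehicle treated cultures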; conditions: S. cerevisiae cln2 rad14 strain, hits give high values
Method in brief: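 Test compounds were added to cln2 rad14 yeast cultures; inhibition of growth was then determined by comparison with vehicle treatment.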

[11] = NCI Yeast Anticancer Drug Screen. Data for the bub3 strain (AID 167); conditions: S. cerevisiae bub3 mutant strain, hits give high values
Method in brief: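 Yeast carrying a defined mutation is treated with each compound, and growth is compared with that of vehicle-exposed cells to give inhibition.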

[12] = NCI Yeast Anticancer Drug Screen. Data for the wt2 strain (AID 169);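 further: 0% = growth of vehicle-treated yeast cultures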; conditions: S. cerevisiae wt2 strain growth inhibition, hits give high values
Method in brief: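 The panel's yeast strains carry defined changes in DNA repair or cell cycle genes. Each strain is grown with compound, and growth loss is scored relative to vehicle.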

[13] = NCI Yeast Anticancer Drug Screen. Data for the mlh1 strain (AID 171);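 further: 0% = growth of vehicle-treated control cultures of the same strain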; conditions: S. cerevisiae mlh1 strain growth inhibition, hits give high values
Method in brief: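 Inhibition values reflect reduced yeast growth in the presence of compound, referenced to vehicle controls, using a strain chosen for its alteration in DNA repair or cell cycle control.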

[14] = NCI Yeast Anticancer Drug Screen. Data for the sgs1 strain (AID 173);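 further: 0% = growth of vehicle-only control cultures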; conditions: S. cerevisiae sgs1 mutant, hits give high values
Method in brief: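 Vehicle-treated cultures served as reference for growth inhibition of a yeast strain altered in DNA damage repair or cell cycle control after compound exposure.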

[15] = NCI Yeast Anticancer Drug Screen. Data for the mlh1 rad18 strain (AID 175); conditions: S. cerevisiae mlh1 rad18 strain growth inhibition, hits give high values
Method in brief: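 Inhibition values reflect reduced growth of mutant yeast versus vehicle-treated controls following compound exposure; the mutations affect DNA damage repair.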

[16] = NCI Yeast Anticancer Drug Screen. Data for the rad18 strain (AID 177); conditions: S. cerevisiae rad18 mutant growth inhibition, hits give high values
Method in brief: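 Steps: expose repair-mutant yeast to compound; measure growth; express as inhibition relative to vehicle control.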

[17] = at 5.0 µM (retest, dose inferred, filed as 0.5)
[18] = at 50.0 µM (retest, dose inferred, filed as 5.0)

Measured: growth inhibition

Nc1ccc2c(=S)c3ccccc3[nH]c2c1
active: [1]; at 100.0 µM 71% | [3]; at 100.0 µM 74% | [8]; [18] 83% | [8]; at 50.0 µM 80.5% | [11]; [18] 82% | [12]; at 100.0 µM 83%
inactive: [1]; at 1.2 µM 8% | [1]; at 3.7 µM 12% | [1]; at 11.0 µM 12% | [1]; at 33.0 µM 32% | [2]; at 1.2 µM 9% | [2]; at 3.7 µM 30% | [2]; at 11.0 µM 22% | [2]; at 33.0 µM 44% | [2]; at 100.0 µM 48% | [3]; at 1.2 µM 0% | [3]; at 3.7 µM 6% | [3]; at 11.0 µM 12% | [3]; at 33.0 µM 23% | [4]; at 1.2 µM -3% | [4]; at 3.7 µM 1% | [4]; at 11.0 µM 0% | [4]; at 33.0 µM 16% | [4]; at 100.0 µM 51% | [5]; at 1.2 µM 18% | [5]; at 3.7 µM 1% | [5]; [17] 15% | [5]; at 11.0 µM 8% | [5]; at 33.0 µM 22% | [5]; [18] 50% | [5]; at 50.0 µM 29.4% | [5]; at 100.0 µM 48% | [6]; at 1.2 µM 9% | [6]; at 3.7 µM -3% | [6]; [17] 14% | [6]; at 11.0 µM -3% | [6]; at 33.0 µM 26% | [6]; [18] 40% | [6]; at 50.0 µM 28.9% | [6]; at 100.0 µM 35% | [7]; at 1.2 µM 4% | [7]; at 3.7 µM 7% | [7]; at 11.0 µM 2% | [7]; at 33.0 µM 12% | [7]; at 100.0 µM 42% | [8]; [17] 29% | [9]; at 1.2 µM 16% | [9]; at 3.7 µM 4% | [9]; at 11.0 µM 13% | [9]; at 33.0 µM 19% | [9]; at 100.0 µM 51% | [10]; [17] 26% | [10]; [18] 62% | [10]; at 50.0 µM 28.3% | [11]; at 1.2 µM -19% | [11]; at 3.7 µM -16% | [11]; [17] 9% | [11]; at 11.0 µM -16% | [11]; at 33.0 µM -9% | [11]; at 50.0 µM 47.5% | [11]; at 100.0 µM 35% | [12]; at 1.2 µM -7% | [12]; at 3.7 µM -1% | [12]; at 11.0 µM 1% | [12]; at 33.0 µM 49% | [13]; at 1.2 µM -2% | [13]; at 3.7 µM 9% | [13]; at 11.0 µM -2% | [13]; at 33.0 µM 27% | [13]; at 100.0 µM 61% | [14]; at 1.2 µM 17% | [14]; at 3.7 µM 18% | [14]; at 11.0 µM 20% | [14]; at 33.0 µM 24% | [14]; at 100.0 µM 59% | [15]; [17] 6% | [15]; [18] 64% | [16]; at 1.2 µM 2% | [16]; at 3.7 µM -2% | [16]; at 11.0 µM -8% | [16]; at 33.0 µM 4% | [16]; at 100.0 µM 67%
